# According to PubChem BioAssay (NCI):
# This is part of a sample that, as a whole, favours compounds with a hit. Of some 83,000 tested, about 20% had one in any assay.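 Percent growth is the endpoint: 0 to 100 indicates growth inhibition (40 means 60% inhibition), 0 means no net growth, and negative values indicate cell death.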 A number with no mark means an inactive call. Active and inactive are the calls of the source. How the source made its calls: active means growth percent below 10; inactive means the rest.
# Tested on: NCI-H23 lung
# Experiment: NCI-60 one-dose screen, 48 h (100 = growth as untreated, 0 = no growth, -100 = all killed)
# Conditions: 10 µM unless noted
row,SMILES,growth
1,c1csc(C2=NN3C(C2)c2ccccc2OC3c2ccncc2)c1 (stereo not drawn),89.8%
2,CC1=CC(C)(C)Nc2ccc(Cc3ccc4c(c3)C(C)=CC(C)(C)N4)cc21,97.1%
3,CCCCn1c(-c2ccc(C(=O)O/N=C(\N)c3ccc4ccccc4c3)cc2)nc(-c2ccccc2)c1-c1ccccc1,65%
4,O=C(Nc1ccc(Cl)cc1)c1cc2cc(F)ccc2cc1O,7.14% (active)
5,Cn1cc(-c2nonc2-c2cn(C)c3ccc(F)cc23)c2cc(F)ccc21,67.6%
6,CCN(CC)S(=O)(=O)c1ccc(OC)c(NC(=O)c2[nH]c(C)c3c2CCCCC3=O)c1,46.9%
7,COc1cccc(-c2nc3sccn3c2-c2ccnc(NCCCNS(=O)(=O)c3cccc(F)c3)c2)c1,21.3%
8,COc1cc(/C=C/c2cc(/C=C/c3ccc(O)c(OC)c3)n(-c3c(C)cccc3C)c(=O)n2)ccc1O,2.99% (active)
9,COc1cccc(-c2nc(SCC(=O)Nc3ccc(C(=O)/C=C/c4ccc(OC)c(OC)c4)cc3)[nH]c(=O)c2C#N)c1,77.7%
10,Cc1cc(C)c2nc3nc(C)cc(C)c3c(N)c2c1,47.6%
11,FC(F)(F)c1ccc(-c2cn3nc(-c4c[nH]c5ccc(Br)cc45)sc3n2)cc1,85.8%
12,CC(=O)O[C@H]1[C@@H]2OC(=O)C(CSc3ccccc3)[C@@H]2C[C@H]2O[C@]2(C)CC/C=C(\C)CCC[C@@H]1C (stereo partly drawn),53.1%
13,Cc1cc(C)nc(SC2=C(Nc3ccc(O)cc3)C(=O)N(Cc3ccccc3)C2=O)n1,98.8% [40 µM]
14,COC(=O)c1ccc(Cn2cnc3c(N)ncnc32)cc1,103%
15,CCOc1nc(-c2ccccc2)cc2c(O)c(C(=O)O)[nH]c(=O)c12,60.9%
16,COc1ccc(Nc2nc(SC)nc(-c3cccc([N+](=O)[O-])c3)c2C#N)cc1,73.6%
17,CN(C)[C@@H]1C(=O)C(C(=O)NCc2nc3[nH]cnc(=S)c3[nH]2)=C(O)[C@@]2(O)C(=O)C3=C(O)c4c(O)cccc4[C@@](C)(O)[C@H]3C[C@@H]12,58.7%

row,SMILES,growth
1,CCOC(=O)c1sc2nc(-c3cccc(O)c3)nc(N3CCOCC3)c2c1C,69.3%
2,O=C1/C(=C/c2ccccc2)SC(=S)N1CCc1ccc(O)cc1,98%
3,OCC(O)c1nc2ccc3[nH]ncc3c2c2c1CCCC2 (stereo not drawn),2.08% (active)
4,CC[C@@H]1O[C@H](O[C@@H](c2cnc[nH]2)[C@H](NC(=O)c2nc([C@H](CC(N)=O)NC[C@@H](N)C(N)=O)nc(N)c2C)C(=O)N[C@H](C)[C@H](O)[C@H](C)C(=O)N[C@@H](C(=O)NCCc2nc(-c3nc(C(=O)NCCCCN=C(N)N)cs3)cs2)[C@@H](C)O)[C@H](O[C@@H]2O[C@H](CO)[C@H](O)[C@H](OC(N)=O)[C@@H]2O)[C@H](C)[C@@H]1C,20.9%
5,COc1cc2c(cc1-c1c(C)noc1C)ncc1nc(C3CCC(F)(F)CC3)n([C@H](C)COC(F)F)c12,60.1%
6,O=C1c2c(O)cc(O)cc2-c2c(-c3ccc(O)cc3)oc3cc(O)cc1c23,39.9%
7,CCN1CCN(c2nc(NCCNc3ccnc4cc(Cl)ccc34)c3ccccc3n2)CC1,69%
8,O=S(=O)(Nc1ccc(Br)c(Cl)c1)c1ccc(-c2cnc(C3CC3)o2)cc1,29.7%
9,Cc1nn(-c2cc(=O)[nH]c3ccc(Cl)cc23)c(N)c1C#N,93.8%
10,Clc1ccc2c(NCCCCNc3nc(N4CCOCC4)nc4ccccc34)ccnc2c1,59.7%
11,CCOc1nc(-c2ccccc2)cc2c(O)c(C(=O)N/N=C/c3ccc(O)cc3O)[nH]c(=O)c12,3.35% (active)
12,O=C(O)c1ccc(NC(=O)c2ccc(-c3cccc([N+](=O)[O-])c3)o2)cc1,91.8%
13,Cc1ccc(NS(=O)(=O)c2ccc(-c3cnc(C4CC4)o3)cc2)cc1C,21.2%
14,O=c1ccccc(-c2ccc(-c3ccco3)cc2)c1O,19.1%
15,CC(C)CC1C(=O)N2CCC[C@H]2C2(O)O[C@](NC(=O)C3C=C4c5cccc6[nH]c(Br)c(c56)C[C@H]4N(C)C3)(C(C)C)C(=O)N12 (stereo partly drawn),71.1%
16,C=CC(=O)Nc1cccc(-c2nc(SC)nc(NCCN3CCOCC3)c2C#N)c1,92.5%
